# LMNA splice mod: qHTS Assay for Modulators of Lamin A Splicing; HeLa LMNA splicing GFP/RFP minigene ratio, 48 h; Potency, µM (highest dose often 46.1 µM), without a hit: at the highest dose ratio change, negative = inhibition, usual class: inhibitors; hit rate 0.01% among 200,000; active means well fitted inhibition curve with a large enough effect in the signal ratio, with a control signal flat, not every such curve was filed as active; inconclusive means small, poorly fitted or top-dose-only effect, or effect the other way, or a change in a side signal; the % refers to the signal ratio; further: on the % scale 0 is the no-effect control and ±100 the full control effect
#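 S3 HeLa cells stably expressing lamin A-EGFP splicing minigene plus DsRed2, 600 cells/well, 48 h compound exposure at 37C. Laser-scanning cytometry; analysed as GFP (500-530 nm)/RFP (575-640 nm) total intensity ratio; 0.5% DMSO vehicle.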
# ALDH1A1 block: qHTS Assay for Inhibitors of Aldehyde Dehydrogenase 1 (ALDH1A1). Aldehyde dehydrogenase 1A1 (Homo sapiens), P00352. Purified ALDH1A1, NADH fluorescence, propionaldehyde substrate. Potency, µM (series often up to 75.3 µM), for inactives: at the highest dose activity, negative = inhibition, most hits filed as inhibitors. hit rate 7.3% among 220,000. AID 1030, 2008; active means well fitted inhibition curve with a large enough effect, not every such curve was filed as active; inconclusive means small, poorly fitted or top-dose-only effect, or another doubt; inactive means no such curve, though single readings can be large or run the other way;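 further: plate controls were no enzyme wells and a reference inhibitor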
# Target sequence (P00352 whole entry, looked up): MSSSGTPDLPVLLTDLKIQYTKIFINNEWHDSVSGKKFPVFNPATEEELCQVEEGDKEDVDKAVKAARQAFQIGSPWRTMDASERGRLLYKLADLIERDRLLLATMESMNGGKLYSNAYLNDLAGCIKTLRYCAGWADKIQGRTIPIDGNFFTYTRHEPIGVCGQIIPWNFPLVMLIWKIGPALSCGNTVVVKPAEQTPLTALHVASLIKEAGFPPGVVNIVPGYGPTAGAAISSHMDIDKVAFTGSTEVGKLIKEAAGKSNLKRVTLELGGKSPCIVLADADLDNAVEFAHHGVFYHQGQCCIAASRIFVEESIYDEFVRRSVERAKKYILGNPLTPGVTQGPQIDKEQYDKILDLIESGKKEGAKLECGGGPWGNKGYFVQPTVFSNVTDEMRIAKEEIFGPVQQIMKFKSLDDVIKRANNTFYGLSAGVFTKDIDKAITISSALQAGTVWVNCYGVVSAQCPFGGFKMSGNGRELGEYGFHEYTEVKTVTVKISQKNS
# HTT cytoprotect: qHTS Multiplex Assay to Identify Dual Action Probes in a Cell Model of Huntington: Cytoprotection (ATP); AID 1471, 2008; PC12 HTT-Q103 induced, cytoprotection, ATP luminescence, 40 h; Potency, µM (titrated, usually from 56.4 µM), without a hit: cytoprotection (ATP increase), usual class: activators; hit rate 0.14% among 230,000; further: % of control where 0% means no effect; nearly all actives have a fitted effect of over 45% in size
#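 Readout: ATPlite luminescence (ATP level). Model: stable PC12, inducible Htt exon1 Q103-GFP. Inducer: tebufenozide, 100 nM final. Compounds: dose series. No G418 in medium.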
# Luc counter: Counterscreen for Luciferase (Kinase-Glo TM) Inhibition; Luciferin 4-monooxygenase (Photuris pensylvanica), Q27757; Kinase-Glo luciferase, ATP luminescence, 8 min; Potency, µM (highest dose often 38.3 µM), inactives show top-dose activity change, negative = inhibition, actives largely listed as inhibitors; hit rate 0.28% among 200,000; AID 1379, 2008; further: on the % scale 0 is the no-effect control and ±100 the full control effect; nearly all actives have a fitted effect of over 60% in size
#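 Light output from Kinase-Glo luciferase with luciferin and 10 uM ATP in 50 mM imidazole pH 7.2, KCl, MgCl2, Tween 20, BSA; compound pin-delivered, 8-min ambient incubation, then luminescence read.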
# HPGD inh: qHTS Assay for Inhibitors of HPGD (15-Hydroxyprostaglandin Dehydrogenase); Potency, µM, without a hit: top-dose activity change, negative = inhibition, most hits filed as inhibitors; hit rate 4.3% among 150,000; purified HPGD, NADH fluorescence kinetic, PGE2 substrate; 15-hydroxyprostaglandin dehydrogenase [NAD(+)] (Homo sapiens), P15428; AID 894, 2007; active means well fitted inhibition curve with a large enough effect, not every such curve was filed as active; inconclusive means small, poorly fitted or top-dose-only effect, or another doubt; inactive means no such curve, though single readings can be large or run the other way; further: on the % scale 0 is the no-effect control and ±100 the full control effect
# Target sequence (P15428 whole entry, looked up): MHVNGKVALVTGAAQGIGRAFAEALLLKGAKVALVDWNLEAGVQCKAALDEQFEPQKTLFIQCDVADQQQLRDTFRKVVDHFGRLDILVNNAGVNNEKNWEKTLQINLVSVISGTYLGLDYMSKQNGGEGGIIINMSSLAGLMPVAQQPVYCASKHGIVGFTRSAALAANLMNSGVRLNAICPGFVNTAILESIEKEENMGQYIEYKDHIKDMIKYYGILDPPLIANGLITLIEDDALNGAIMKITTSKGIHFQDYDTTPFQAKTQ
#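 20 nM HPGD preincubated 15 min at room temperature with compound in 50 mM Tris-HCl pH 8, 0.01% Tween 20. Started with 1 mM NAD+ and 30 uM prostaglandin E2; NADH fluorescence (360/450 nm) read 5 times over 30-s intervals, last minus first.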
# HttQ103 aggreg: qHTS Multiplex Assay to Identify Dual Action Probes in a Cell Model of Huntington: Aggregate Formation (GFP); PC12 HttQ103-GFP aggregates, Acumen cytometry, 40 h; Potency, µM (highest dose often 46.1 µM), inactives show top-dose activity change, negative = inhibition, most hits filed as inhibitors; hit rate 1.1% among 220,000; further: on the % scale 0 is the no-effect control and ±100 the full control effect; nearly all actives have a fitted effect of over 60% in size
#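 Aggregates are detected as GFP objects 1–25 µm with signal 6 STDEV over background in lysates of induced PC12 cells. These carry Huntingtin exon 1 with 103 glutamines fused to GFP under an ecdysone promoter; compounds titrated.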
# * marks the source's active call; other numbers are inactive results; u = inconclusive; x = no result shown; ! = repeats disagree; [ ] = another dose, or the depositor's remark. Shown are actives, neighbours in structure and some others; about 9% of the full set was active somewhere. Unless noted, the call rests on the fitted dose curve; in most records, active means well fitted curve in the direction sought with a large enough effect; inconclusive means small, poorly fitted or top-dose-only effect, or another doubt; inactive means no such curve, though single readings can be large; an effect the other way counts as inactive or inconclusive. Potency means the concentration at half of the fitted maximal effect.
SMILES,LMNA splice mod,ALDH1A1 block,HTT cytoprotect,Luc counter,HPGD inh,HttQ103 aggreg
Cc1ccc(N2CCN(C(=O)c3ccccc3Br)CC2)c(C)c1,u,u,18%[10 µM],0%,25µM*,u
O=C(CN1C(=O)c2cccc3cccc(c23)C1=O)N1CCN(Cc2ccc3c(c2)OCO3)CC1,-22%,u,20%[10 µM],3%,-23%,18µM*
COc1ccc(OC)c(CCNc2ncnc3onc(C)c23)c1,-2%[46 µM],x,x,x,x,x
Fc1cccc(Cl)c1CNn1cn[nH]c1=S,4%[46 µM],-11%,-21%,1%,x,24%
Cc1ccccc1OCC(=O)OCC(=O)Nc1ccc(N2CCOCC2)cc1,u,-5%,4%,1%,x,-4%
O=C(O)/C=C1\CCCc2ccccc2C1O (configuration not stated),x,-3%,1%,x,x,x
CCn1c(C)nc2cc(S(N)(=O)=O)ccc21,-12%[46 µM],8%,6%[10 µM],-4%,x,9%[9.22 µM]
O=C1CC(C(F)(F)C(F)(F)C(F)(F)C(F)F)=Nc2ccccc2N1,10%,4%,-17%,11%,-7%,8%
COC(=O)c1cc2n(n1)CCN(Cc1ccc(C)cc1)C2=O,-5%,4%,16%[10 µM],-2%,1%,-11%
C=CCn1c(SCC)nc2sc3c(c2c1=O)CCc1ccccc1-3,14%,14%,-6%,3%,-5%,4%
O=C(CN1CCN(C(=O)c2ccco2)CC1)Nc1ccc2c(c1)OCCO2,12%,13µM*,-9%,-1%,-9%,-4%
Cc1cc(C)c2cc(CN(CCO)C(c3nnnn3Cc3ccc(F)cc3)C(C)C)c(=O)[nH]c2c1 (configuration not stated),u,13µM*,-18%[10 µM],4%,1%,-10%
O=C1CC(c2ccccc2)CC(=O)C1CS(=O)(=O)c1ccccc1 (configuration not stated),x,11µM*,2%,2%,x,8%
COc1ccccc1-c1cncnc1NCc1cnc(C)cn1,8%,u,8%,x,x,x
O=C(O)CC(CNS(=O)(=O)c1cccc2nsnc12)c1ccccc1 (configuration not stated),-6%[9.22 µM],10%,-6%,4%,x,-5%
c1ccc(C2=Nc3ccccc3SC2c2nc3ccccc3[nH]2)cc1 (configuration not stated),u,u,-104%,-12%,35µM*,-22%
CCOC(=O)N1CCN(Cc2nc3c(c(=O)n(C)c(=O)n3C)n2Cc2ccc(F)cc2)CC1,-11%,-5%,-5%,10%,-15%,18%
Cc1nnc2c3ccccc3c(-c3cccs3)nn12,7.9µM*,9%,-34%,1%,x,3%
O=c1[nH]c(SCCN2CCOCC2)nc(O)c1-c1ccccc1,x,x,8%[10 µM],x,x,-12%[9.22 µM]
O=C(O)c1ccc(N/N=C/c2ccc(-c3cccc(Cl)c3)o2)cc1,x,x,2%[10 µM],x,x,19%[9.22 µM]
COCCCNc1nc(SCc2ccccc2)nc2sc3c(c12)CCC3,9%,-10%,-32%,-2%,-12%,-31%
COCCC(=O)Nc1ccc2c(c1)CN(C(=O)CCSC)CC2,x,12%,11%[10 µM],x,x,-3%[9.22 µM]
COc1ccc(NC(=S)N(CCc2nc3cc(C)c(C)cc3[nH]2)Cc2cccnc2)cc1,3%,13µM*,u,1%,-14%,20%
Cn1nc(CC(=O)Nc2ccc(N3CCN(C(=O)OC(C)(C)C)CC3)cc2)c2ccccc2c1=O,u,2%,32%[10 µM],2%,-20%,4µM*
CC(C)c1nc(C#N)c(NCCCn2ccnc2)o1,-5%,0%,-10%[10 µM],1%,-12%,6%
SMILES,LMNA splice mod,ALDH1A1 block,HTT cytoprotect,Luc counter,HPGD inh,HttQ103 aggreg
O=S(=O)(NC1CCCCCC1)c1cccc2cccnc12,u,14µM*,14%,-5%,-1%,0%
CC1CCN(C(=O)C2CCN(S(=O)(=O)c3cccc4nonc34)CC2)CC1,-1%,u,-17%,-2%,16µM*,-2%
Nc1nc(CSc2n[nH]c(-c3ccccc3)n2)nc(Nc2ccccc2)n1,-10%,u,-7%,1%,13µM*,-14%
O=C1OC(Nc2nccs2)c2ccccc21 (configuration not stated),12%,2%,4%,6%,-11%,1%
C=CCn1c(CNC(=O)CCC)nc2ccccc21,x,x,-2%,x,x,x
CCOC(=O)/C(=N\O)C1=NC(C)(C)Cc2ccccc21,6%,12%,-31%[10 µM],2%,-11%,18%
N#C/C(=C\c1ccc(O)c(O)c1)C(=O)OCCc1cccs1,x,-11%,-16%,1%,28µM*,x
COC(=O)C1C2C=CC3(CN(Cc4cccs4)C(=O)C13)O2 (configuration not stated),-6%,-10%,-7%[10 µM],5%,-8%,1%
CCOC(=O)c1ccc(Nc2nnc(C(C)(C)C)c(=O)[nH]2)cc1,u,14µM*,-42%,x,x,u
COc1ccccc1N1CCN(c2ncc3c(n2)CCN(Cc2ccccc2C)C3)CC1,-19%[46 µM],x,x,x,x,x
CCOC(=O)N1CCC(NC(=O)c2ccc3c(c2)sc2nc(-c4cccc(OC)c4)cn23)CC1,u,u,-1%[10 µM],-3%,u,-4%
COc1ccc2cc(CN(CC3CCCO3)C(=S)NCc3ccco3)c(=O)[nH]c2c1 (configuration not stated),x,3.5µM*,-7%[10 µM],-1%,x,3%[9.22 µM]
C/C(Cl)=C\COc1cc(C)nc2c(Br)cccc12,x,-11%,-19%,-3%,x,-28%
Cc1cc(/C=C\c2ccc3cc(N(C)C)ccc3[n+]2C)c(C)n1-c1ccccc1,u,-13%[20.9 µM],-93%[17.1 µM],-29%[17.1 µM],-4%,3.2µM*
Cc1cc(C)c2c(CC(=O)NC(C)C)coc2c1,x,1%,-4%,-1%,x,-6%
CC1=C(C(=O)OCC(C)C)C(c2cccc(F)c2)N2C(=O)C(C)SC2=N1 (configuration not stated),5%,0.45µM*,12%[10 µM],-1%,u,4%
O=C(CNC(=S)N(Cc1ccccc1)Cc1cccnc1)NCc1ccccc1,x,18µM*,-14%,13%,x,-7%
Cc1ccc(C(=O)N2CCCC(c3nc4c(nnn4Cc4ccccc4)c(=O)[nH]3)C2)cc1 (configuration not stated),-1%,u,10%[1.9 µM],-1%,3.5µM*,u

# Screening results from PubChem.
